# According to the supplement of paper PMC8047044:
# Tested on: Neuro-2a
# Test: neurite formation score, plate-normalized to DMSO control mean 5.04 (score (0-8 scale)); higher = more or longer neurites
# Conditions: 1 µM
# Procedure: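 Neuro-2a mouse neuroblastoma cells in PLL-coated 96-well plates were pre-treated for 1 h in DMEM(+) with each kinase inhibitor at 1 µM, then switched to serum-free DMEM(-) with inhibitor to induce neurite outgrowth and fixed about 2-3 h later. Three blinded observers scored neurite formation from 0 (no neurites) to 8 (long neurites on almost all cells).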
row,Structure (SMILES),neurite formation score
1,COc1cc2c(N3CCN(C(=O)Nc4ccc(OC(C)C)cc4)CC3)ncnc2cc1OCCCN1CCCCC1 [Tandutinib (MLN518)],5.29
2,Cc1ccc([N+](=O)[O-])cc1S(=O)(=O)N(C)/N=C/c1cnc2ccc(Br)cn12,4.54
3,CS(=O)(=O)N1CCN(Cc2cc3nc(-c4cccc5[nH]ncc45)nc(N4CCOCC4)c3s2)CC1,4.24
4,O=C(Nc1ccc2[nH]nc(-c3ccncc3)c2c1)[C@@H]1CCN(CC(=O)N2CCN(c3ccc(-c4ncccn4)cc3)CC2)C1,3.8
5,Nc1nc(N)c(N=O)c(OCC2CCCCC2)n1,4.57
6,C=CC(=O)Nc1cccc(Nc2nc(Nc3ccc(OCCOC)cc3)ncc2F)c1,4.91
7,CCCS(=O)(=O)Nc1ccc(F)c(C(=O)c2c[nH]c3ncc(Cl)cc23)c1F,2.91
8,N#Cc1ccc2[nH]c(O)c(-c3ccc(CN4CCOCC4)cn3)c2c1,4.54
9,Nc1ccc(C(=O)Nc2cccc(-c3nc(N4CCOCC4)c4oc5ncccc5c4n3)c2)cn1,4.54
10,CN1CCC(Nc2nc(Nc3ccc(Oc4ccccc4)cc3)c3c(=O)[nH]cc(Br)c3n2)CC1,3.29
11,"CCCCCCCCCCCC(=O)OCC(CO)OC(=O)CCCCCCCCCCC (centres undefined) [1,2-Dilauroyl-sn-glycerol]",4.54
12,COc1ccc(-c2cc3c(C)nc(N)nc3n([C@H]3CC[C@H](OCCO)CC3)c2=O)cn1,3.96
13,Cc1nc(NC(=O)N2CCC[C@H]2C(N)=O)sc1-c1ccnc(C(C)(C)C(F)(F)F)c1,5.24
14,CC(C)CCN1c2nc(Nc3cc(F)c(O)c(F)c3)ncc2N(C)C(=O)C1C (centres undefined),4.21
